Measurements from PubChem BioAssay.
“And” between values parts separate entries of the source, which are not always exact repeats. Equal values may be shown once. The source made the active and inactive calls. Unless noted, no stated cut-off is given here; in the data, active means parasite load remaining mostly below about 12% (no sharp cut-off); inactive means mostly above about 10%.

How the values were obtained:
[1] = P. berghei load reduction in hepatocytes – cell-based, HepG2, luciferase luminescence, HepG2 viability, primary screen (AID 624349);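 further: 100% = mean of DMSO negative control wells on the same plate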; conditions: P. berghei liver stage in HepG2, luciferase luminescence, concentration not given here; parasite load remaining: stronger effect = lower value; viability: measured here: HepG2 viability without parasites
[2] = Wnt pathway potentiators raising nuclear beta-catenin – imaging, WNT3A-conditioned medium, mouse C2C12, NPC library, primary screen (AID 1117326; in the data active means nuclear beta-catenin stimulation mostly above about 4.2%, no sharp cut-off; inactive means mostly below about 10%; further: reference of the scale not given here); conditions: stronger effect = higher value
[3] = stimulators of insulin release from INS-1E, primary screen, cell-based, 5 mM glucose, NPC library (AID 1117329;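 active means compound raises insulin release from rat beta cells at 5 mM glucose, no numeric limit stated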; further: reference of the scale not given here); conditions: rat INS-1E insulin secretion, at 10 µM, stronger effect = higher value
[4] = growth inhibition of GSK3B-pretreated HCT116 cells – cell-based, CellTiter-Glo, 0.2 to 20 µM (AID 1117336;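 active means compounds lowering colon cancer cell viability after pretreatment blocking the GSK3B kinase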); conditions: HCT116 viability after GSK3B inhibitor, at 20 µM, stronger effect = higher value
[5] = inhibition of endothelial tube formation, primary screen, imaging, VEGF stimulated, CD31 staining, tube area, NPC library (AID 1117340;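 active means compound that reduces growth-factor-driven endothelial tube area in a mixed cell culture, no cutoff stated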); conditions: VEGF-stimulated ADSC/ECFC co-culture, at 10 µM, stronger effect = higher value
[6] = GLP1 release stimulators, primary, NCI-H716, NPC library (AID 1117341;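 active means compound raises GLP1 secretion from the human gut endocrine cells, with no numeric limit stated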; further: reference of the scale not given here); conditions: NCI-H716 cells, at 10 µM, stronger effect = higher value
[7] = HCT116 colon cancer cell growth inhibition, primary screen, CellTiter-Glo luminescence, NPC library (AID 1117342;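 active means compounds that lower survival of HCT116 colon cancer cells in the luminescence readout, no numeric limit stated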); conditions: at 20 µM (top of the series)
[8] = reduced SW480 viability measured with CellTiter-Glo, NPC library, primary (AID 1117343;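 active means compounds that lower viability of the colon cancer cells in the luminescence readout, with no numeric limit stated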); conditions: CellTiter-Glo luminescence; at 20 µM (top of the series)
[9] = NPC library primary testing for decreased DLD-1 cell viability via CellTiter-Glo (AID 1117346;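 active means compounds that lower survival of DLD-1 colon cancer cells in the luminescence readout, no cutoff given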); conditions: DLD-1 viability, CellTiter-Glo luminescence; at 20 µM (top of the series)
[10] = molecular target: 6-phosphogluconate dehydrogenase, decarboxylating (Homo sapiens) (UniProt P52209); test: inhibition of human phosphogluconate dehydrogenase – biochemical, recombinant enzyme, NADPH absorbance, primary screen (AID 1159550;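 active means at least 20% inhibition of 6-phosphogluconate dehydrogenase activity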); conditions: recombinant 6PGD, NADPH absorbance 341 nm; at 10 µM; stronger effect = higher value
Chain of 6-phosphogluconate dehydrogenase, decarboxylating (Homo sapiens) (P52209 whole entry, looked up): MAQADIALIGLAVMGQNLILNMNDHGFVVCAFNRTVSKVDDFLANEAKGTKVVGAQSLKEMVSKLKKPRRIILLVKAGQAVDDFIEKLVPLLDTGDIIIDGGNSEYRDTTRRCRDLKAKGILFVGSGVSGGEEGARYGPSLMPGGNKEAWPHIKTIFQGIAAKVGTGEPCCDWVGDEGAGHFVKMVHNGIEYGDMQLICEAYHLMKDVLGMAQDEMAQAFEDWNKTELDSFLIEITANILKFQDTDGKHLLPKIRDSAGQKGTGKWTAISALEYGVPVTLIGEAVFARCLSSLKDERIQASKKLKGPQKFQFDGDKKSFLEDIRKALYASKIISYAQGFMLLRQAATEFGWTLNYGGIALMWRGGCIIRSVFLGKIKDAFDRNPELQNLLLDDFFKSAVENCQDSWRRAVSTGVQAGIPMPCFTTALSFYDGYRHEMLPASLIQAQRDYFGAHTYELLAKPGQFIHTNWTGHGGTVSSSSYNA

Row | SMILES | parasite load remaining [1] | nuclear beta-catenin stimulation ([2]; at 10 µM) | nuclear beta-catenin stimulation ([2]; stimulation, at 2 µM) [%] | insulin secretion stimulation [3] | viability decrease [4] | tube area decrease [5] | GLP1 secretion stimulation [6] | inhibition of viability [7] | viability decrease (inhibition) [8] | viability decrease (inhibition) [9] | inhibition [10] | viability [1]
1 | CCn1cc(C(=O)O)c(=O)c2cc(F)c(N3CCNCC3)nc21 | 165% (inactive) and 68.7% (inactive) and 19.5% (inactive) | -0.6% (inactive) | 0.6 | -0.1% (inactive) | 5.9% (inactive) | 2.1% (inactive) | -2.8% (inactive) | -6.97% (inactive) | -275% (inactive) | -18.4% (inactive) | -18.3% (inactive) | –
2 | O=C1c2c(O)cccc2Cc2cccc(O)c21 | 94% (inactive) and 68.1% (inactive) | -3.3% (inactive) | -2 | 0.8% (inactive) | 38.5% (inactive) | 108% (active) | -2.2% (inactive) | 30.9% (inactive) | 61.6% (active) | 53.6% (active) | -1.39% (inactive) | 73% and 78.8%
3 | COc1cccc(OC)c1C(=O)N[C@@H]1C(=O)N2[C@@H]1SC(C)(C)[C@@H]2C(=O)O | 72.2% (inactive) and 53.5% (inactive) | -0.9% (inactive) | -1.1 | 0.6% (inactive) | -3.9% (inactive) | -4.7% (inactive) | -0.3% (inactive) | -7% (inactive) | 17.4% (inactive) | -4.8% (inactive) | 17.4% (inactive) | 72.9% and 91.1%
4 | O=C(CCCCC(=O)Nc1c(I)cc(I)c(C(=O)O)c1I)Nc1c(I)cc(I)c(C(=O)O)c1I | 81.3% (inactive) | 1.1% (inactive) | 3.3 | -1.2% (inactive) | -15.2% (inactive) | 5.5% (inactive) | -3.5% (inactive) | -1.4% (inactive) | 7.4% (inactive) | -2.6% (inactive) | 15.2% (inactive) | 93.2%
5 | OC[C@H]1O[C@@H](Oc2ccc(O)cc2)[C@H](O)[C@@H](O)[C@@H]1O | 102% (inactive) | -2.1% (inactive) | 1 | -0.6% (inactive) | -2.2% (inactive) | 1% (inactive) | -2.9% (inactive) | -1.8% (inactive) | 2.3% (active) | -10.8% (inactive) | 17.9% (inactive) | 72.2%
6 | CC1CCC(NC(=O)N(CCCl)N=O)CC1 (configuration not stated) | 62.2% (inactive) and 25.6% (inactive) | 5.9% (inactive) | 4.9 | 2% (inactive) | -24.4% (inactive) | 25.1% (inactive) | 1.7% (inactive) | -2.27% (inactive) | 12.6% (inactive) | -14.1% (inactive) | 2.66% (inactive) | 87.1% and 108%
7 | COc1ccnc(CS(=O)c2nc3ccc(OC(F)F)cc3[nH]2)c1OC (configuration not stated) | 154% (inactive) and 46.8% (inactive) and 36.5% (inactive) | -0.4% (inactive) | 1.1 | 1.2% (inactive) | 20.6% (inactive) | -16.8% (inactive) | -0.9% (inactive) | 5.27% (inactive) | -0.2% (inactive) | -5.4% (inactive) | 11.1% (inactive) | 91.7% and 94.9% and 116%
8 | CCC[C@H](N[C@@H](C)C(=O)N1[C@H](C(=O)O)C[C@@H]2CCCC[C@@H]21)C(=O)OCC | 98.2% (inactive) and 68.9% (inactive) and 42.7% (inactive) | 1.3% (inactive) | 0.5 | 2.3% (inactive) | -3% (inactive) | 14.1% (inactive) | -2.9% (inactive) | 18.1% (inactive) | 0% (inactive) | 6% (inactive) | -5.32% (inactive) | 70.3% and 83% and 98.6%
9 | CC(=O)Nc1ccc(OCC(O)CNC(C)C)cc1 (configuration not stated) | 80.4% (inactive) and 87% (inactive) and 55.4% (inactive) | 0.5% (inactive) | 1.7 | 5.6% (inactive) | 4.2% (inactive) | -0.3% (inactive) | -1.9% (inactive) | 11.1% (inactive) | 26.9% (inactive) | 42% (inactive) | 2.72% (inactive) | 110% and 75.8% and 108%
